Screening data deposited in PubChem by National Center for Advancing Translational Sciences (NCATS).
RORgamma inh = blocks mouse ROR gamma transcriptional activity; P51450; Drosophila S2 Gal4-RORgamma UAS-luciferase reporter, 20 h; Potency, µM (series often up to 53.6 µM), for inactives: at the top dose activity change, negative = inhibition, hits mostly inhibitors; AID 2551; actives 5.4% (n = 310,000); further: potency means the concentration at half of the fitted maximal effect; nearly all actives have a fitted effect of over 60% in size
Target sequence (P51450 whole entry, looked up, the tested form may be a part): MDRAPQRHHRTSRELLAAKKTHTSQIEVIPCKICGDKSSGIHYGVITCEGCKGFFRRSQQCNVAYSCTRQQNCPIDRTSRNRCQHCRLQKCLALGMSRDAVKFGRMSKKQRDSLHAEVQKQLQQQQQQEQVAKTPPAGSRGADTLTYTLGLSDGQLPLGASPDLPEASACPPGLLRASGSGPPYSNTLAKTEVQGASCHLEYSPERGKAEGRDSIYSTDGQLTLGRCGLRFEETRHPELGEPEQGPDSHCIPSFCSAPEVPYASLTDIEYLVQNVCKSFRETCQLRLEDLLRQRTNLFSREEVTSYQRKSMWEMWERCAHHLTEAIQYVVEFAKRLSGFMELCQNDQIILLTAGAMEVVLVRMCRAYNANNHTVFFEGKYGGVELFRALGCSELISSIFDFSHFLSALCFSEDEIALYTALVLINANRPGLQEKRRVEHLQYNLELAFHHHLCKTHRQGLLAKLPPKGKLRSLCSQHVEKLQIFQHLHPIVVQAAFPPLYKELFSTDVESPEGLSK
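Stably transfected Drosophila Schneider cells are the test system, with ROR gamma fused to Gal4 and luciferase under UAS control; luminescence is read after 20 hr of 700 uM copper sulfate induction at ambient temperature.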
LDHA inh = LDHA (human) enzyme inhibition; P00338; purified LDHA, NADH/diaphorase-resazurin fluorescence; stronger effect = lower value; activity change, % (values are at about 110 or 230 µM); actives 0.15% (n = 480,000); AID 1347041; in the data active means activity change below about -30%; inconclusive means mostly about -25% to -30%;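 further: plate controls were DMSO wells for no effect and wells without enzyme for full effect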
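Human LDH5 at 2 nM final in Tris HCl pH 7.4 with 0.06 mM NADH and 0.2 mM pyruvate, reacted 5 minutes at room temperature. Remaining NADH coupled via diaphorase/resazurin; resorufin fluorescence read at 0 and 20 minutes, normalized to enzyme-free and DMSO wells.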
DT40 TDP1 CPT = growth inhibition of DT40 Tdp1-/-;hTDP1 cells with camptothecin (screen for TDP1 inhibitors). actives 12% (n = 420,000). Potency, µM (series often up to 46.2 µM), inactives show at the highest dose activity change, negative = growth inhibition, hits mostly inhibitors. chicken DT40 Tdp1-/-;hTDP1 cells + 20 nM CPT, ATP luminescence, 48 h; further: potency means the concentration at half of the fitted maximal effect; nearly all actives have a fitted effect of over 55% in size
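Chicken DT40 Tdp1-/- cells stably complemented with human TDP1 were seeded at 400 cells/well in medium containing 20 nM camptothecin, exposed to pin-transferred compounds, and grown at 37 °C for at least 48 hr. Viability was read as ATP luminescence.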
IL-1B inflam inh = inflammasome signaling inhibition, IL-1 beta readout; THP-1 LPS/ATP IL-1B secretion, AlphaLISA, 16 h; stronger effect = lower value; activity change, % at 57.5 µM; actives 4.7% (n = 360,000); AID 743279; in the data active means activity change below about -50%; inconclusive means mostly about -30% to -49%
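THP-1 cells pretreated 1 hr with compounds (up to 57.5 uM final), then stimulated with LPS (250 ng/mL final) plus ATP (1.25 mM final); secreted IL-1B measured by AlphaLISA after 16 hr, decreased signal indicating inhibition.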
TDP1 cell noCPT = qHTS for Inhibitors of human tyrosyl-DNA phosphodiesterase 1 (TDP1): qHTS in cells in absence of CPT | DT40 Tdp1-/- hTDP1 cells, no CPT, ATP luminescence, 48 h | Potency, µM (titrated, usually from 46.2 µM), without a hit: top-dose activity change, negative = growth inhibition, usual class: inhibitors | actives 15% (n = 420,000); further: potency means the concentration at half of the fitted maximal effect; nearly all actives have a fitted effect of over 55% in size
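DT40 Tdp1-/-;hTDP1 cells, no CPT (DMSO vehicle only), 400 cells/well; compounds pin-transferred; ≥48 hr, 37 °C; CellTiter-Glo 30 min RT dark, luminescence read.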
VP16 counter = inhibits Gal4-VP16 luciferase reporter, ROR gamma counter-screen | AID 2546 | Drosophila S2 Gal4-VP16 UAS-luciferase, luminescence, 20 h | Potency, µM (series often up to 53.6 µM), without a hit: top-dose activity, negative = inhibition, most hits filed as inhibitors | actives 3.5% (n = 310,000);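 further: Gal4-VP16 expression switched on by copper sulfate through the metallothionein promoter; potency means the concentration at half of the fitted maximal effect; nearly all actives have a fitted effect of over 50% in size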
Numbers without * were called inactive; [ ] = another dose, or the depositor's remark. This is a sample that favours compounds with a hit; in the whole collection about 18% have one here. Unless noted, the call rests on the fitted dose curve; in most records, active means well fitted curve in the direction sought with a large enough effect; inconclusive means small, poorly fitted or top-dose-only effect, or another doubt; inactive means no such curve, though single readings can be large; an effect the other way counts as inactive or inconclusive. Unless noted, on the % scale 0 is the no-effect control and ±100 the full control effect.

What do the screens show for `Cc1cccc(N(C)S(=O)(=O)c2c(-c3cccc(F)c3)csc2C(=O)NCc2ccccn2)c1`?
LDHA inh: -19

Results for Cc1cccc(N2CCN(CC(O)COc3ccccc3)CC2)c1 (stereo not drawn) ?
LDHA inh: -5; DT40 TDP1 CPT: -5%; IL-1B inflam inh: -15; TDP1 cell noCPT: 8%

What do the screens show for `O=C(CN1CCN(c2ccccc2O)CC1)Nc1cc(S(=O)(=O)N2CCCC2)ccc1Cl`?
LDHA inh: -2; DT40 TDP1 CPT: 16µM*; IL-1B inflam inh: inconclusive; TDP1 cell noCPT: inconclusive

How did COc1ccccc1NCC(=O)N/N=C(\C)c1ccc(Br)s1 do in these assays?
RORgamma inh: -1%[10 µM]; LDHA inh: 0; DT40 TDP1 CPT: -26%; IL-1B inflam inh: -11; TDP1 cell noCPT: -5%; VP16 counter: inconclusive

What do the screens show for `COc1ccc2nc(C)cc(SCC(=O)N/N=C/c3ccccc3)c2c1`?
RORgamma inh: -5%[10 µM]; LDHA inh: -6; DT40 TDP1 CPT: -14%; IL-1B inflam inh: -98*; TDP1 cell noCPT: inconclusive; VP16 counter: 10%

How did O=C(c1cccs1)c1cn(CCOc2ccc(F)cc2)c2ccccc12 do in these assays?
LDHA inh: -1; DT40 TDP1 CPT: 16µM*; TDP1 cell noCPT: 21µM*

Results for CCN(CC(=O)Nc1cccc(OC)c1)C(=O)c1cnc(Cl)c(Cl)c1 ?
RORgamma inh: -1%; LDHA inh: -7; DT40 TDP1 CPT: -11%; IL-1B inflam inh: -83*; TDP1 cell noCPT: inconclusive; VP16 counter: -14%

What do the screens show for `CC(=O)Nc1ccc(NC(=O)C23CC4CC(C2)CC(n2cnc(Br)n2)(C4)C3)cc1`?
RORgamma inh: 9%; LDHA inh: -10; DT40 TDP1 CPT: 5%; IL-1B inflam inh: 0; TDP1 cell noCPT: -18%; VP16 counter: 2%

What do the screens show for `CCCc1csc(N)c1C(=O)OCC`?
LDHA inh: 7

How did Cc1ccc(-n2cc(-c3ccccc3)c3c(NC4CCCC4)ncnc32)cc1 do in these assays?
LDHA inh: -3; DT40 TDP1 CPT: inconclusive; TDP1 cell noCPT: 23µM*

Results for O=C(NCc1cccc(Cl)c1)C(=O)Nc1cccc2[nH]ccc12 ?
LDHA inh: -13

What do the screens show for `CC(C)CSc1ccccc1NC(=O)c1sc2nc(-c3ccncc3)ccc2c1N`?
LDHA inh: -5; DT40 TDP1 CPT: 5.8µM*; TDP1 cell noCPT: 7.3µM*

How did CN(C(=O)CSc1cn(CC(=O)N2CCOCC2)c2ccccc12)c1ccccc1 do in these assays?
RORgamma inh: 13%; LDHA inh: 0; DT40 TDP1 CPT: inconclusive; IL-1B inflam inh: -5; TDP1 cell noCPT: inconclusive; VP16 counter: 2%

How did O=C(c1cccc(S(=O)(=O)N2CCc3ccccc3C2)c1)N1CCN(c2ccc(O)cc2)CC1 do in these assays?
RORgamma inh: 24%; LDHA inh: 11; DT40 TDP1 CPT: 15µM*; IL-1B inflam inh: -11; TDP1 cell noCPT: 12µM*; VP16 counter: 3%

What do the screens show for `N#Cc1ccc(-n2c(-c3ccccc3)nnc2-c2ccccc2)cc1C#N`?
RORgamma inh: inconclusive; LDHA inh: -6; DT40 TDP1 CPT: inconclusive; IL-1B inflam inh: -74*; TDP1 cell noCPT: 16µM*; VP16 counter: 2%

Results for O=C(COc1ncnc2ccc(Br)cc12)NC(c1ccccc1)c1ccccc1 ?
LDHA inh: 3

What do the screens show for `COC(=O)c1ccc(/C=C2\CCc3cc(OC)ccc3C2=O)cc1`?
LDHA inh: 0
